Experimental data: PubChem BioAssay AID504569 (NMMLSC, 2011)
Entries with a potency or affinity are not part of this list. Active and inactive are the calls of the source.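 The calls were made as follows: active = activity score above a set limit, rewarding a half-maximal dose under 10 µM and fitted response height over 20%; inactive = the rest.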

target: ATP-dependent translocase ABCB1 (Homo sapiens) (UniProt P08183); test: P-gp JC-1 efflux blockade concentration-response – Jurkat-DNR cells, flow cytometry, set 2, dose response (AID 504569); settings: series mostly up to 50 µM
Sequence (P08183 whole entry, looked up): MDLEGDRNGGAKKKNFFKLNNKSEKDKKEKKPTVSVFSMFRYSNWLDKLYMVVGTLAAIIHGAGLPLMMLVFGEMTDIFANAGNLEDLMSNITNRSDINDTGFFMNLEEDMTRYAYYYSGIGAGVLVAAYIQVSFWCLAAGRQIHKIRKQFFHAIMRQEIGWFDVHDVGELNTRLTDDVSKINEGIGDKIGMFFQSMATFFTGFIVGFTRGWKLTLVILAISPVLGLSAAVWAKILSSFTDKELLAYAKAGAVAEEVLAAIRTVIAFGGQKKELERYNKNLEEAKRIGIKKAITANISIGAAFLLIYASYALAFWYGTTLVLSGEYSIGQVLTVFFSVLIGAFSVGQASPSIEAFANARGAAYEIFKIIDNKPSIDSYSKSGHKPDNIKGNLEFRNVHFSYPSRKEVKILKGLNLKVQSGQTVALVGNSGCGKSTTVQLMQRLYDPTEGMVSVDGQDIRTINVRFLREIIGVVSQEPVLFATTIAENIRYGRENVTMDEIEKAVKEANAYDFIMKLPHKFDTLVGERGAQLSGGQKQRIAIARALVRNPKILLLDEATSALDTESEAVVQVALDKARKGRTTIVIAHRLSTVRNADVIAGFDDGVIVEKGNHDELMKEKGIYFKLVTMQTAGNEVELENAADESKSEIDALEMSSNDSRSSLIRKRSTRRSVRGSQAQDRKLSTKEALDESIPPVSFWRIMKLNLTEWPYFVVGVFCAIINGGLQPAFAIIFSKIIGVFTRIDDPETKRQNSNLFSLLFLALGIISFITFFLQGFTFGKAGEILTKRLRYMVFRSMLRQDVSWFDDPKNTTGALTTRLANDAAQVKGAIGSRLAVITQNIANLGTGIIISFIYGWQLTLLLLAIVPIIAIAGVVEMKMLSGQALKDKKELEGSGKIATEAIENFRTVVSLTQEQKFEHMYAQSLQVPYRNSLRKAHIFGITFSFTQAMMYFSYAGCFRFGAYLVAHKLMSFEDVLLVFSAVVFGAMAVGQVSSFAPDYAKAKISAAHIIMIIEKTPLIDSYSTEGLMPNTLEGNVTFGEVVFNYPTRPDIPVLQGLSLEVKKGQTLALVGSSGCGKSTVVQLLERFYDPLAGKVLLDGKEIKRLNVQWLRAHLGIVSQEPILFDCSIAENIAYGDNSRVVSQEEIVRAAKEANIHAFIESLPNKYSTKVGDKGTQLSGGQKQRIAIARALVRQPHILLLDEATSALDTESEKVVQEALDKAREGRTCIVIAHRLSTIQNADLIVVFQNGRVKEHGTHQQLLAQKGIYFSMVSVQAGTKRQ

outcome, inactive:
Cc1nc2cc(-c3cccs3)nn2c(N2CCN(C(=O)c3ccco3)CC2)c1C, O=S(=O)(c1ccccc1)N1CCN(c2cc(-c3ccccc3)nc3cc(-c4cccc(Cl)c4)nn23)CC1, CC(=O)N1CCN(c2c(C)c(C)nc3cc(-c4ccc(Cl)cc4)nn23)CC1
